ATXN viability – reduces viability in counter-screen for ATXN expression inhibitors. S2 cells (HEK-293 line with an ATXN2-luciferase reporter) viability, CellTiter-Fluor protease fluorescence, 24 h. 0.49% of 400,000 active. Potency, µM (series often up to 56.7 µM), most hits filed as cytotoxic; also: potency is read from the fitted curve at half-maximal effect; nearly all actives have a fitted effect of over 40% in size
DRD3 agonist – agonists of human D3 dopamine receptor | P35462 | D3R DiscoveRx beta-arrestin cells, luminescence, 90 min | max activation, % | 0.58% of 410,000 active | AID 652048; in the data active = max activation above about 30%; also: 0% is about no effect
Target sequence (P35462 whole entry, looked up): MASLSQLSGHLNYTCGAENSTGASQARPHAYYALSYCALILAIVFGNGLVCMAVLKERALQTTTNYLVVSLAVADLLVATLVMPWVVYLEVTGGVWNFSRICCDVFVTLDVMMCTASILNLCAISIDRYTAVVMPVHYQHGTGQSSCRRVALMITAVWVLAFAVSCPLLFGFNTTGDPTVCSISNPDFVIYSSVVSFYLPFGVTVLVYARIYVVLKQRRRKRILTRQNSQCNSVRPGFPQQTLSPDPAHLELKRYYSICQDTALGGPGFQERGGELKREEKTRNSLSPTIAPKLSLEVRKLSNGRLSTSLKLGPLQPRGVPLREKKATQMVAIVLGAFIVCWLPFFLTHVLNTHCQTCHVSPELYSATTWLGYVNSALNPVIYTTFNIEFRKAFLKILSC
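Agonist mode: compounds and dopamine controls were applied to plated cells for 90 min at 37 degrees C after an overnight attachment at 1500 cells/well. Luminescent read-out followed 30 - 60 minutes at room temperature with DiscoveRx detection reagent.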
a7 integrin act – activators of alpha7 integrin expression for muscular dystrophy. alpha7betagal myoblasts, beta-gal FDG fluorescence, 48 h. Potency, µM (titrated, usually from 38.3 µM), for inactives: at the top dose activation, actives largely listed as activators. 0.064% of 350,000 active. AID 624291;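 also: potency is read from the fitted curve at half-maximal effect; 100% = response of the positive control SU9516; nearly all actives have a fitted effect of over 60% in size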
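Alpha7betagal+/- myoblasts (passage 13) were plated 16-24 hr, then exposed to compounds (1:260 dilution of DMSO stock) for 48 hours at 37C. After MPER lysis, β-galactosidase reporter activity was read as FDG fluorescence (ex 480/em 540) after 30 minutes.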
D3 antag – blocks the human D3 dopamine receptor. AID 652054. D3R cells, DiscoveRx beta-arrestin luminescence, antagonist mode; stronger effect = lower value. 2.5% of 360,000 active. max response, negative = inhibition, %. P35462; in the data active = max response below about -50%; inconclusive = no clear call, values can overlap the other calls; also: % is scaled to controls: 0 for no effect and ±100 for the full control effect
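Cells plated overnight at 1500 cells/well, then exposed to library compounds with dopamine controls for 90 minutes at 37 degrees C. DiscoveRx reagent added for 30–60 minutes at room temperature; luminescence read, quantitative HTS format.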
IL1B secr inh – inhibitors of inflammasome signaling (IL-1 beta secretion); THP-1 LPS/ATP IL-1B secretion, AlphaLISA, 16 h; stronger effect = lower value; activity change, % at 57.5 µM; 4.7% of 360,000 active; in the data active = activity change below about -50%; inconclusive = mostly about -30% to -49%; also: % is scaled to controls: 0 for no effect and ±100 for the full control effect
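THP-1 cells pretreated 1 hr with compounds (up to 57.5 uM final), then stimulated with LPS (250 ng/mL final) plus ATP (1.25 mM final); secreted IL-1B measured by AlphaLISA after 16 hr, decreased signal indicating inhibition.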
ATXN2 expr inh – reduces ATXN2 reporter expression in HEK-293 cells; HEK-293 ATXN2-luciferase reporter, luminescence, 24 h; Potency, µM (doses to about 57 µM), for inactives: at the highest dose activity change, negative = inhibition, most hits filed as inhibitors; 0.72% of 360,000 active; AID 1745845; also: potency is read from the fitted curve at half-maximal effect; % is scaled to controls: 0 for no effect and ±100 for the full control effect; nearly all actives have a fitted effect of over 55% in size
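ATXN2-luciferase reporter cells (luciferase flanked by upstream and downstream ATXN2 gene portions) were treated 24 h at 37 °C with compounds at up to 57 uM. SteadyGlo luminescence gave expression; GF-AFC fluorescence gave viability.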
The depositor's hits bear a star; i = inactive; ? = inconclusive; . = not tested or not shown; [ ] = dose if it differs, or a comment. Sampled rows, rich in hits. Any-hit rate of the full collection: about 7%. Unless noted, calls follow the shape of the dose curve; as a rule, active = well fitted curve in the direction sought with a large enough effect; inconclusive = small, poorly fitted or top-dose-only effect, or another doubt; inactive = no such curve, though single readings can be large; an effect the other way counts as inactive or inconclusive.

SMILES	ATXN viability	DRD3 agonist	a7 integrin act	D3 antag	IL1B secr inh	ATXN2 expr inh
COc1ccc(Nc2nc(Cl)nc(NCc3ccco3)n2)c(OC)c1	i	1	4%	19	29	10%
CCCN1CCN(c2ccc(S(N)(=O)=O)cc2[N+](=O)[O-])CC1	i	-17	20%	-9	8	.
CCC1Nc2ncnc(N3CCCCC3)c2N(Cc2ccccc2)C1=O (stereo not drawn)	i	-8	-3%	-13	11	5%
COc1ccc(C(CNc2ccc(S(=O)(=O)N3CCCC3)cc2[N+](=O)[O-])N2CCCC2)cc1 (stereo not drawn)	i	-11	-11%	-17	-29	-13%
COc1ccc(-n2cc(CNCc3cnc4ccccn34)c(-c3cccc(F)c3)n2)cc1	i	-6	-12%	3	-73*	1%
COc1ccccc1OCCSc1nc2ccccc2n1CC(=O)N1CCOCC1	i	-5	.	.	.	18%
CC(C)(C)c1cc(C(=O)NNc2cc(C(F)(F)F)ccc2Cl)n(Cc2ccccc2)n1	i	11	-53%	24	-80*	?
CCOC(=O)C1(Cc2ccccc2)CCN(Cc2cccc3nccnc23)CC1	i	-8	-17%	-2	-64*	-34%
Cc1ccc(Cl)cc1NC(=S)NCCCSC1CCCCC1	i	-11	7%	-10	-101*	-10%
O=C(O)c1ccc(Cl)c(NC(=O)C2CCN(S(=O)(=O)c3ccc4c(c3)OCCO4)CC2)c1	i	-1	-10%	7	3	.
O=C1OCCN1CCNCc1cn(-c2ccc(F)cc2)nc1-c1ccccc1Cl	i	-18	-2%	?	-5	3%
C[C@]12CCC(=O)C=C1CCC1C2CC[C@@]2(C)C1CCC21OCCO1 (stereo partly drawn)	i	-4	16%	10	-5	-19%
CCN(Cc1ccc2c(c1)OCO2)C(=O)CSc1nc(C)nc2sc(C)c(C)c12	?	40*	1%	60	-17	?
S=C(Nc1ccc(Cl)cc1Cl)NC1CCN(Cc2ccccc2)CC1	i	-6	-32%	-28	4	-10%
COc1ccc(Nc2nc(NCc3ccco3)nc(N/N=C/c3ccccc3F)n2)cc1	i	-7	?	-54*	?	0%
CC(=O)Nc1ccc(C2Sc3ccccc3NC3=C2C(=O)c2ccccc23)cc1 (stereo not drawn)	16µM*	-9	.	.	.	12%
O=C(O)CCC(=O)N1CC=C(c2ccccc2)CC1	i	-23	-13%	?	21	2%
O=C(NNc1nc(-c2ccccc2)cs1)c1ccc(F)cc1	i	0	16%	7	-13	-1%
CC(C)C[C@@H](CO)N1CCNCCC1=O	i	1	13%	17	6	3%
CC(C)c1ccc(N(C(=O)CNC(=O)c2ccco2)C(C(=O)NC2CCCC2)c2cccnc2)cc1 (stereo not drawn)	i	-12	?	2	-70*	-9%
O=C(CCSc1ccc(Cl)cc1)c1cccs1	i	-17	-60%	0	-106*	-1%
OCCN(Cc1ccccc1)CC(O)COc1ccc2c(c1)OCO2 (stereo not drawn)	i	2	-13%	14	0	.
O=C(C=C(O)c1ccc(Cl)cc1)C(=O)NNC(=O)C(O)(c1ccccc1)c1ccccc1	i	0	-7%	-8	-5	-8%
O=C(Nc1ccc(N2CCN(c3ncccc3C(F)(F)F)CC2)nc1)c1cccs1	?	-10	-39%	13	-101*	34µM*
CN(Cc1ccccc1)C(=O)c1[nH]cnc1C(=O)NCc1ccccc1	i	3	-16%	9	15	8%
SMILES	ATXN viability	DRD3 agonist	a7 integrin act	D3 antag	IL1B secr inh	ATXN2 expr inh
FC(F)(F)c1cnc(Sc2nnc(-c3cccs3)n2CC2CCCO2)c(Cl)c1 (stereo not drawn)	i	31*	-19%	-4	-9	2%
CCCNC(=O)C1(C)CCN(Cc2ccc(-c3ccccc3)o2)C1 (stereo not drawn)	i	-23	.	-79*	-14	-2%
CN(Cc1ccccc1)C(=O)c1ccc(Nc2nc(C(N)Cc3ccccc3)cs2)nc1 (stereo not drawn)	16µM*	0	.	-3	-9	14µM*
CCN(CC)S(=O)(=O)c1ccc(O)c(C(=O)OCC(=O)NC2CCCC2)c1	i	12	41%	6	42	0%
COC(=O)c1sccc1NC(=O)COc1ccc(C)cc1	i	-3	-1%	-75*	-23	0%
O=C(Cn1c(=O)nc(-c2ccccc2F)c2cc(Cl)ccc21)N1CCN(c2ccccc2F)CC1	.	-12	.	.	.	.
O=C(CNC(=O)OCc1ccccc1)NCC(=O)N1CCCC1C(=O)OCc1ccccc1 (stereo not drawn)	i	-14	4%	?	-88*	-12%
O=C(c1cn(-c2ccccc2)nc1-c1cccs1)N1CCN(c2ccc(F)cc2)CC1	?	3	-8%	12	-20	6%
C=CCNCCCCOc1cccc(Br)c1	.	-17	13%	-62*	-65*	-20%[11.3 µM]
COc1ccc(CCNC(=O)c2c(O)c3c([nH]c2=O)CCCC3)cc1	i	2	3%	-126*	-21	-25%
COc1ccccc1NC(=O)CSc1nc2c(oc3ccccc32)c(=O)n1C	i	31*	15%	67	3	-4%
COc1ccc(N=c2oc3cc(O)ccc3cc2C(=O)Nc2ccccn2)cc1OC	i	-4	10%	15	-28	-15%
C(=C\c1ccccc1)/CN1CCN(C(c2nnnn2C2CCCCC2)C2CC2)CC1 (stereo not drawn)	?	-7	.	-4	-5	-23%
COC(=O)CSc1nsc(SCC(=O)OC)c1C#N	i	-8	5%	-27	-100*	-9%
COCCNC(=O)CCC1CCN(C/C=C/c2ccccc2OC)CC1	i	-20	-2%	-56*	-6	-14%
CN(Cc1ccon1)C(=O)C1CCC(=O)N(CCc2ccc(Cl)cc2)C1 (stereo not drawn)	i	6	0%	9	8	11%
CCCCn1c(-c2ccccc2)cnc1SCC(=O)NCCc1ccc(OC)c(OC)c1	i	1	-39%	-6	-77*	33%
O=c1[nH]nc(-c2ccc(NCCO)c([N+](=O)[O-])c2)c2ccccc12	i	14	30%	2	-2	14%

Compound activity (PubChem)
